Screen size: about 400,000 compounds; about 5,500 (1.4%) were called active. Where a call stands in place of a potency, no number is given. Inconclusive results (about 9%) are left out. The sample as a whole holds a higher share of actives than the screen did. A number with no mark means an inactive call. Calls come from the whole dose curve; as a rule, active = well fitted cell-killing curve with a large enough effect; inconclusive = small, poorly fitted or top-dose-only effect, or effect the other way; inactive = flat fitted curve, though single readings scatter.

In PubChem BioAssay AID1347075 (National Center for Advancing Translational Sciences (NCATS), 2019) one finds Potency and activity change, negative = cytotoxic data, which are given here for 100 compounds.
Potency is the fitted concentration of half-maximal effect.

The nature of the experiment: qHTS assay for MDR1-selective chemotherapeutics: Primary screen using the parental adenocarcinoma cell KB-3-1. Note: nearly all actives have a fitted effect of over 60% in size. Conditions: KB-3-1 viability, CellTiter-Glo ATP luminescence, 72 h; series mostly up to 46.1 µM. The essentials: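 72 h, 37 °C compound treatment of KB-3-1 parental cells; CellTiter-Glo added, 10 min, luminescence read. Data corrected against DMSO-only plates and normalized before curve fitting.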
(In general: qHTS replaces the single test concentration by a dilution series.)
As to `CCOC(=O)N1CCN(S(=O)(=O)c2ccc(Br)cc2)CC1`, the Potency entry is “inactive”.

In the case of `O=C(Nc1ccccc1Cl)c1ccccc1S(=O)(=O)c1ccccc1[N+](=O)[O-]`, the Potency result is “inactive”.

As for `CCOC(=O)c1ccc(NC(=O)Cn2cc(S(=O)(=O)Cc3ccccc3F)c3ccccc32)cc1`, the Potency entry was “inactive”.

On to `CCn1cc2nc(SCc3cccc(F)c3)n(CCc3ccccc3)c(=O)c2n1`, for which the Potency result is “inactive”.

Turning to `C/C(=N\Nc1ccc(Cl)nn1)c1ccccc1O`, the Potency was 14.6 µM (active).

Consider `COc1ccc2c(c1)c(N1CCCC1=O)c(C(=O)Nc1ccc(OC)c(Cl)c1)n2C`, for which the Potency result was “inactive”.

On to `COc1ccc(-c2cc(C(=O)Nc3sc4c(c3C(N)=O)CCCC4)no2)cc1`, for which the Potency entry was “inactive”.

`CC(=O)Nc1cnc(-c2ccc(O)cc2C)cn1`: the Potency entry was “inactive”.

Turning to `Cc1nn(C(C)C(=O)NCCc2ccccc2)c(=O)c2c1sc1ccccc12` (stereo not given), the Potency result is “inactive”.

`CN(C)C(=S)N=c1ssc(=S)n1Cc1ccco1`: the Potency is 4.11 µM (active).

Turning to `COC(=O)CC1Oc2ccccc2-n2cc(-c3ccccc3)nc21` (stereo not given), the Potency entry is “inactive”.

For `CC(C)Cn1c(=O)c2ccccc2n2c(-c3cccc(Cl)c3)nnc12`, the Potency result was “inactive”.

In the case of `CCOC(=O)N1CCN(C(=O)COCc2cc(-c3ccc4c(c3)OCO4)on2)CC1`, the Potency entry is “inactive”.

As for `C/C(=N/NC(=O)CCc1ccccc1)c1ccco1`, the Potency entry is “inactive”.

With `COc1cc(C(=O)NCC(c2ccc(Cl)cc2)N2CCOCC2)cc(OC)c1OC` (stereo not given), the Potency result is “inactive”.

As for `COc1ccc(OC)c(CNC(=O)Cn2nc(C)c3c(C)n(-c4ccccc4)nc3c2=O)c1`, the Potency result is “inactive”.

`COC(=O)c1sc2ncccc2c1-n1c(C)ccc1C`: the Potency result was “inactive”.

As to `COc1cccc(-c2cc3nc(NCCOc4ccccc4Cl)n(C)c(=O)c3s2)c1`, the Potency result was “inactive”.

Take `COc1ccccc1NC(=O)c1cc(Cl)nnc1Cl`: the Potency was 23.1 µM (active).

For `Cc1cc(C(=O)Nc2cccc(C(F)(F)F)c2)c2c(C)nn(-c3cccc(F)c3)c2n1`, the Potency is 18.4 µM (active).

Turning to `COC(=O)c1ccccc1S(=O)(=O)Nc1ccc(OC)cc1`, the Potency result is “inactive”.

Regarding `Cc1cc(/C=C2/SC(=O)N(CC(=O)OC(C)C)C2=O)c(C)n1C`, the Potency entry is “inactive”.

Regarding `Cc1nn(-c2ccccc2)c(C)c1NC(=O)COc1ccc(Cl)cc1Cl`, the Potency is 5.17 µM (active).

For `CC(C)c1ccc(-c2noc(C3CCCN(S(C)(=O)=O)C3)n2)cc1` (stereo not given), the Potency is 20.6 µM (active).

With `O=C(CSc1oc(-c2ccccc2)nc1S(=O)(=O)c1ccc(Br)cc1)NC1CCCCC1`, the Potency result was “inactive”.

Turning to `O=C1C[C@H]2C=CCc3cccc(c32)CN1Cc1ccccc1`, the Potency result is “inactive”.

As to `CCOc1ccc(N(CC(=O)OC)S(=O)(=O)c2c(C)noc2C)cc1`, the Potency result is “inactive”.

Turning to `CNC(=O)c1ccc(-c2nc(CN3CCc4ccccc43)c(C)o2)cc1`, the Potency entry was “inactive”.

As to `COc1ccc(Cn2c(=O)oc3ccccc32)cc1`, the Potency entry is “inactive”.

Consider `Cc1nc2ccccc2c(=O)n1-c1ccc(NS(=O)(=O)c2ccc(F)cc2F)cc1`, for which the Potency result is “inactive”.

As to `COc1cccc(CNC(=O)C2CCC(CNS(=O)(=O)c3cccs3)CC2)c1` (stereo not given), the Potency result is “inactive”.

For `CCOC(=O)c1cc2occc2n1CC(=O)N1CCN(C(=O)c2ccco2)CC1`, the Potency entry is “inactive”.

On to `CCS(=O)(=O)N1CCc2cc(C(=O)NCc3ccc(OC)cc3)ccc21`, for which the Potency entry was “inactive”.

For `COc1ccc(S(=O)(=O)n2nc(C)c(S(=O)(=O)N3CCCCCC3)c2C)cc1`, the Potency entry was “inactive”.

In the case of `Cc1c(Cl)cccc1-c1ccc(CNCCCSc2nnnn2C)o1`, the Potency entry was “inactive”.

As for `COc1ccccc1N1CC(C(=O)Nc2ccc(S(=O)(=O)N3CCOCC3)cc2)CC1=O` (stereo not given), the Potency entry was “inactive”.

As to `Cc1cc(NC(=O)c2cccc(Cl)c2)ccc1-c1cc2ccccc2oc1=O`, the Potency result is “inactive”.

Turning to `CCN1/C(=C/c2ccc3ccc(C)cc3[n+]2CC)Sc2ccccc21`, the Potency is 2.59 µM (active).

Turning to `COc1cc(Cn2c3ccc(NC(=O)CC(C)c4ccccc4)cc3c(=O)n2C)ccc1F` (stereo not given), the Potency is 16.4 µM (active).

For the compound `CCOCCCNC(=O)c1c(NC(=O)Cc2coc3c(C)c(C)ccc23)sc2c1CCC2`, the Potency result is “inactive”.

In the case of `CCc1cccc(-n2nnc(-c3nsc(NC(=O)c4ccc(C)cc4)n3)c2C)c1`, the Potency result is “inactive”.

In the case of `CCC(C)N(c1ccc(/C=C/c2ccnc3ccccc23)cc1)C(C)CC` (stereo not given), the Potency entry is “inactive”.

Turning to `Cc1[nH]c2ccccc2c1C(=O)C(=O)N(C)c1ccccc1`, the Potency entry was “inactive”.

Take `Cc1cc2n(n1)C(c1cc(C(C)(C)C)c(O)cc1O)Nc1ccccc1-2` (stereo not given): the Potency result is “inactive”.

Regarding `CCc1ccc(Sc2cc(C(=O)NCCCOC(C)C)c3ccccc3n2)cc1`, the Potency result is “inactive”.

In the case of `CCc1ccccc1N1CN(Cc2ccco2)CNC1=S`, the Potency result is “inactive”.

`Cc1ccc(-c2nc3ccccn3c2Nc2c(C)cccc2C)o1`: the Potency entry was “inactive”.

For `CCCCC12CN3CC(C)(CN(C1)C3c1ccc(O)c(OC)c1)C2=O` (stereo not given), the Potency entry is “inactive”.

`O=C(Nc1ccc(Cl)cc1)c1cnn2c1NC(=C1CC1)C=C2C(F)F`: the Potency result was “inactive”.

Take `C=CCSC1=C(C#N)C(c2cc(Br)c(O)c(OC)c2)CC(=O)N1` (stereo not given): the Potency entry is “inactive”.

As for `N#Cc1ccc[n+](CC(=O)c2ccc(O)c(O)c2)c1`, the Potency result is “inactive”.

Regarding `COc1ccccc1Cn1c(CO)nc2ccccc21`, the Potency result was “inactive”.

In the case of `Cc1cccc(CNS(=O)(=O)c2ccc(-c3cnc(C4CC4)o3)cc2)c1`, the Potency entry is “inactive”.

Take `CCOc1ccc(CNC(=O)c2ccc3nc(CC)c(CC)nc3c2)cc1OC`: the Potency entry was “inactive”.

As for `COc1ccc(OC)c(NC(=O)C2CCCN(S(=O)(=O)c3ccc4c(c3)CCCC(=O)N4)C2)c1` (stereo not given), the Potency result is “inactive”.

On to `CCc1ccccc1OCCSc1nc(-c2cccs2)nc2cc(=O)[nH]n12`, for which the Potency result was “inactive”.

Turning to `CCOc1ccc(N(CC)C(=O)c2cc3c(=O)oc4ccccc4c3s2)cc1`, the Potency result is “inactive”.

`CCN(CCCNC(=O)c1cc2c(=O)n(CC)c3ccccc3c2s1)Cc1ccccc1`: the Potency result is “inactive”.

Take `CCOC(=O)Cc1ccc(NC(=O)Nc2c[nH]c(=O)[nH]c2=O)cc1`: the Potency result was “inactive”.

On to `CN(C)CCCn1c(N)c(C#N)c2nc(C#N)c(C#N)nc21`, for which the Potency is 23.1 µM (active).

As to `COc1cccc(-n2c(SCC(=O)NC3CCCCC3)nc3n[nH]c(C)c3c2=N)c1`, the Potency was 13 µM (active).

As to `CC(C)c1ccc(NC(=O)c2ccc3c(O)c(S(=O)(=O)c4ccccc4)c(=O)[nH]c3c2)cc1`, the Potency entry was “inactive”.

Take `CCc1ccc(-c2nn3c(C)nnc3s2)cc1NC(=O)c1ccc(-c2cccc(Cl)c2)o1`: the Potency entry is “inactive”.

`CC1CCN(C(=O)c2cccc(S(=O)(=O)N3CCCc4ccccc43)c2)CC1`: the Potency entry is “inactive”.

`Cc1cc(C)n2ncc(C(=O)Nc3cccc(C#N)c3)c2n1`: the activity change, negative = cytotoxic was 0% [at 9.22 µM].

Turning to `Cc1cc(C)nc(NS(=O)(=O)c2ccc(NC(=O)c3cc(=O)c4ccc(C)c(C)c4o3)cc2)n1`, the Potency entry was “inactive”.

Take `COc1ccccc1OCc1ccc(C(=O)NC(C)c2ccccc2)o1` (stereo not given): the Potency result was “inactive”.

In the case of `Cc1cccc(NC(=O)N2CCN(C)c3ncccc32)c1C`, the Potency entry is “inactive”.

In the case of `Cc1ccc(C(=O)CSc2nc(-c3ccccc3)nc3c2CCCC3)c(C)c1`, the Potency entry was “inactive”.

Regarding `CCN(CC)CCCC(C)n1c2nc(=O)[nH]c(=O)c-2nc2cc(Cl)ccc21` (stereo not given), the Potency is 6.51 µM (active).

Turning to `COc1ccc(-c2nc3c(s2)CCc2onc(-c4ccc(Br)cc4)c2-3)cc1`, the Potency entry is “inactive”.

As to `CCN(CC)S(=O)(=O)c1ccc(N2CCOCC2)c(NC(=O)c2ccc(=O)n(C)n2)c1`, the Potency entry is “inactive”.

With `O=C(NC1=CC(=O)c2ccccc2C1=O)c1ccccc1`, the Potency was 16.4 µM (active).

Regarding `COc1ccc(-c2cc(NC=O)c3ncc(-c4cc(OC)c(OC)c(OC)c4)n3c2)c(OC)c1`, the Potency is 1.3 µM (active).

Consider `COC(=O)c1c(C)oc(C)c1S(=O)(=O)Nc1ccc(C(C)C)cc1`, for which the Potency was 3.26 µM (active).

On to `CSc1n[nH]c(-c2ccco2)n1`, for which the Potency entry is “inactive”.

For `CCc1ccccc1NC(=O)Cc1ccc(NC(=O)N2CCCCc3ccccc32)cc1`, the Potency entry was “inactive”.

Turning to `Cc1ccc(OCC(=O)Nc2ccc3oc(=O)ccc3c2)cc1C`, the Potency result was “inactive”.

`Cc1cc(Cl)ccc1NC(=O)Cc1ccc(NC(=O)N2CCCCc3ccccc32)cc1`: the Potency entry is “inactive”.

In the case of `Cc1cccc(Cn2c(SCc3ccc(C(=O)N4CCC(C)CC4)cc3)nc3ccncc32)c1`, the Potency is 23.1 µM (active).

With `Cn1nc(-c2ccccc2)c(-c2nc(-c3ccc(Cl)cc3)no2)c1Cl`, the Potency entry was “inactive”.

In the case of `Cc1nn(Cc2ccc(Cl)cc2)c(Cl)c1/C=N/NC(=O)CNc1ccccc1F`, the Potency result is “inactive”.

`O=C(CCc1nc(CN2CCN(S(=O)(=O)c3ccc(Cl)cc3)CC2)no1)N1CCCCC1`: the Potency result was “inactive”.

Take `Cc1ccccc1NC(=O)c1ccc(COc2ccc3c(C)cc(=O)oc3c2)cc1`: the Potency result is “inactive”.

For `COc1ccc(S(=O)(=O)NCC(c2ccc(N(C)C)cc2)N2CCc3ccccc32)cc1OC` (stereo not given), the Potency result was “inactive”.

In the case of `O=C1/C(=C\c2ccccc2Cl)SC(=S)N1CCC(=O)N1CCCc2ccccc21`, the Potency is 23.1 µM (active).

Consider `CCOc1ccccc1N(C)C(=O)c1cc2c(s1)-c1ccccc1OC2`, for which the Potency entry was “inactive”.

For the compound `CSc1nc(Nc2ccc(F)cc2)cc(-c2ccccc2)n1`, the Potency result is “inactive”.

In the case of `O=C(Cn1nc(C(F)(F)F)c2c1CCCC2)Nc1ccc(Cl)cc1`, the Potency entry is “inactive”.

For `COc1ccc(NC(=O)Cn2c(=O)n(Cc3ccc(C(=O)NCc4ccccc4Cl)cc3)c(=O)c3ccccc32)cc1`, the Potency result was “inactive”.

For `CC(C)c1cc(C(=O)O)n[nH]1`, the Potency result was “inactive”.

Turning to `Cc1cc(=O)oc2cc(OC(C)C(=O)NCCc3ccc(S(N)(=O)=O)cc3)ccc12` (stereo not given), the Potency entry was “inactive”.

For the compound `CCN(C(=O)CSc1nnc(C)n2c1cc1occc12)c1ccccc1`, the Potency result is “inactive”.

Regarding `Cc1cccc(NC(=O)CCn2c(=O)oc3ccccc32)c1`, the Potency result was “inactive”.

With `CCN(CC)CCCC(C)Nc1ccnc2cc(Cl)ccc12` (stereo not given), the Potency is 10.3 µM (active).

For the compound `Cc1cccc(NC(=O)CSc2ncc(-c3ccccc3)[nH]2)c1C`, the Potency entry was “inactive”.

Turning to `Cn1c2ccccc2c(=O)c2c(=O)n(Cc3ccco3)c(COc3ccccc3)nc21`, the Potency is 7.31 µM (active).

Regarding `O=C(CCS(=O)(=O)c1cc(Br)cc2c1N(C(=O)C1CC1)CC2)Nc1ccc(C(F)(F)F)cc1`, the Potency result is “inactive”.

Turning to `CN(C)S(=O)(=O)N1CCC(Oc2cccc(C(=O)NCCCC3CCCC3)c2)CC1`, the Potency is 14.6 µM (active).

`Oc1c(C(c2ccc(F)cc2)N2CCN(Cc3ccccc3)CC2)sc2nc(-c3ccco3)nn12` (stereo not given): the Potency entry is “inactive”.
